KCNH2 3.1 block: qHTS for Inhibitors of KCHN2 3.1: Mutant qHTS | Potassium voltage-gated channel subfamily H member 2, brain isoform KCNH2 3.1 (human) | U2OS KCNH2 3.1, thallium flux FluxOr; active compounds read low | activity change, % (tested at about 1.8 µM) | 0.95% of 340,000 active;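 active = maximum activity change below -70%; inconclusive = maximum activity change from -70% to -50%; inactive = maximum activity change above -50%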;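 also: thallium influx rate constant from kinetic fluorescence after stimulation buffer; % is scaled to controls: 0 for no effect and ±100 for the full control effect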
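Measured as rate of thallium-driven FluxOr signal in transduced U2OS cells carrying the 3.1 channel, read kinetically for 2 min upon stimulation; values are rate constants scaled to DMSO control wells.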
EPAC1 antag: qHTS for Antagonist of cAMP-regulated guanine nucleotide exchange factor 3 (EPAC1): primary screen; EPAC1 GEF assay, Rap1b-BODIPY-GDP exchange fluorescence; Potency, µM (titrated, usually from 115 µM), for the others: at the top dose activity change, negative = inhibition, most hits filed as inhibitors; 0.14% of 360,000 active; AID 720709, 2013;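 also: potency is read from the fitted curve at half-maximal effect; plate controls were vehicle for no effect and positive control for full effect; nearly all actives have a fitted effect of over 50% in size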
hERG WT inh: qHTS for Inhibitors of KCHN2 3.1: Wildtype qHTS; Voltage-gated inwardly rectifying potassium channel KCNH2 (Homo sapiens), Q12809; activity change, % at 1.84 µM; 0.37% of 340,000 active; U2OS, BacMam KCNH2, thallium flux FluxOr; active compounds read low;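 active = maximum activity change below -70%; inconclusive = maximum activity change between -70% and -50%; inactive = maximum activity change above -50%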; also: % is scaled to controls: 0 for no effect and ±100 for the full control effect
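U2OS cells transduced with wild-type KCNH2 virus are loaded with FluxOr dye for 45 min, and thallium flux is measured in kinetic reads before and after stimulation buffer. Rate constants are normalized to DMSO controls.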
EPAC1 agonist: qHTS for Agonist of cAMP-regulated guanine nucleotide exchange factor 3 (EPAC1): primary screen; EPAC1 agonist qHTS, biochemical assay; response scale: 100% = response to 6.5 mM cAMP; Potency, µM (highest dose often 154 µM), for the others: at the highest dose activation, usual class: activators; 0.073% of 360,000 active; also: potency is read from the fitted curve at half-maximal effect; nearly all actives have a fitted effect of over 60% in size
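Compounds were pinned as a concentration titration into mixtures of EPAC1 (100 nM), BODIPY-GDP-loaded Rap1B (250 nM) and GDP (50 uM). After 5 min at room temperature, fluorescence was followed for 30 min; activity was scaled to 6.5 mM cAMP.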
EPAC2 agonist: qHTS for Agonist of cAMP-regulated guanine nucleotide exchange factor 4 (EPAC2): primary screen | Rap guanine nucleotide exchange factor 4 (Homo sapiens), Q8WZA2 | EPAC2 activation, biochemical qHTS; response scale: 100% = 6.5 mM cAMP response | Potency, µM (doses to about 154 µM), inactives show top-dose activation, most hits filed as activators | 0.079% of 360,000 active | AID 720711, 2013; also: potency is read from the fitted curve at half-maximal effect; nearly all actives have a fitted effect of over 50% in size
Target sequence (Q8WZA2 whole entry, looked up): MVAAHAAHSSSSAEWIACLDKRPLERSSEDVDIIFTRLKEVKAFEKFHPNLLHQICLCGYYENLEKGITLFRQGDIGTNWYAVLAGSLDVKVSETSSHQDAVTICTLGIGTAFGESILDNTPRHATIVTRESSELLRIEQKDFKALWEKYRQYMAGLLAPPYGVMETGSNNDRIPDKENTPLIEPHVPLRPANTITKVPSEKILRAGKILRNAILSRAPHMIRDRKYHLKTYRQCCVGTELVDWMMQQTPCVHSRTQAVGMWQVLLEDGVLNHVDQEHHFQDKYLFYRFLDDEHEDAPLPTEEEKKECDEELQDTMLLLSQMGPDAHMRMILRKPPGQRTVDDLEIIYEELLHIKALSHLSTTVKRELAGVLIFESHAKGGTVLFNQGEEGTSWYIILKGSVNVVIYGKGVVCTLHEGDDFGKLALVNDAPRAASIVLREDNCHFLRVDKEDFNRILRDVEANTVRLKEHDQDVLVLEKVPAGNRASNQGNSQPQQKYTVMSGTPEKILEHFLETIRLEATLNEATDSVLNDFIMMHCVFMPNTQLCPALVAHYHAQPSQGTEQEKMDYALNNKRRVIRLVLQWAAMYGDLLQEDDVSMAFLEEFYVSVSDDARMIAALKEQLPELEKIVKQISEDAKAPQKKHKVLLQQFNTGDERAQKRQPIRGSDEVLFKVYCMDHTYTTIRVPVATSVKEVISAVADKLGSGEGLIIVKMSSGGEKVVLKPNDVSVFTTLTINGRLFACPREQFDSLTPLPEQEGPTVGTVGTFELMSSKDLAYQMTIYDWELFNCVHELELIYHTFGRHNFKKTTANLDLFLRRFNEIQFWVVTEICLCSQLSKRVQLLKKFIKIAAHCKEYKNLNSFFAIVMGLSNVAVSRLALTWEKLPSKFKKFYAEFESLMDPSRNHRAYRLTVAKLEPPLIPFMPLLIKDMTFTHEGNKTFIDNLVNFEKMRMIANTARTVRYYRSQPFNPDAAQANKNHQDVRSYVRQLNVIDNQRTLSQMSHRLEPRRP
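Exchange assay: 100 nM EPAC2 with 250 nM Rap1B-BODIPY-GDP and 50 uM GDP. Fluorescence (ex 480/em 540 nm) read every 5 min for 30 min at room temperature. Data normalized to 6.5 mM cAMP as agonist control.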
EPAC2 antagonist: qHTS for Antagonist of cAMP-regulated guanine nucleotide exchange factor 2 (EPAC2): primary screen | AID 720708, 2013 | Potency, µM (titrated, usually from 114 µM), for inactives: at the top dose activity, negative = inhibition, hits mostly inhibitors | EPAC2 GEF exchange of Rap1B-BODIPY-GDP, fluorescence | 0.18% of 360,000 active; also: potency is read from the fitted curve at half-maximal effect; % is scaled to controls: 0 for no effect and ±100 for the full control effect; nearly all actives have a fitted effect of over 45% in size
* = called active by the depositor. The list is not random: actives were taken first. Their share in the collection is about 1.4%. Unless noted, calls follow the shape of the dose curve; as a rule, active = well fitted curve in the direction sought with a large enough effect; inconclusive = small, poorly fitted or top-dose-only effect, or another doubt; inactive = no such curve, though single readings can be large; an effect the other way counts as inactive or inconclusive.

`CCc1ccc(-c2cc3c(=O)n(CC(=O)NCCCN4CCC(Cc5ccccc5)CC4)nc(C)n3n2)cc1` gave KCNH2 3.1 block -91*, EPAC1 antag -5%, hERG WT inh -45, EPAC1 agonist -7%, EPAC2 agonist 11% and EPAC2 antagonist 3%.
NS(=O)(=O)c1ccc2c(c1)C1C=CCC1C(C1CC=CCC1)N2 (stereo not given) was read as KCNH2 3.1 block 10, EPAC1 antag 71µM*, hERG WT inh 2, EPAC1 agonist 0%, EPAC2 agonist 5% and EPAC2 antagonist 12%.
Screening O=C(NCCc1csc(-c2ccccc2)n1)c1ccc(Br)o1 returned KCNH2 3.1 block 5, EPAC1 antag -22%, hERG WT inh 0, EPAC1 agonist -2%, EPAC2 agonist 12% and EPAC2 antagonist -19%.
Screening Cc1ccc2[nH]c(=O)c(CN(Cc3ccc4c(c3)OCO4)Cc3nnnn3C3CCCC3)cc2c1 returned KCNH2 3.1 block -128*, EPAC1 antag -12%, hERG WT inh -1, EPAC1 agonist -4%, EPAC2 agonist 11% and EPAC2 antagonist -14%.
COC(=O)c1sc(-c2ccc(C(C)(C)C)cc2)cc1NC(=O)c1ccccc1C(=O)O was read as KCNH2 3.1 block 2, EPAC1 antag 56µM*, hERG WT inh -1, EPAC1 agonist -25%, EPAC2 agonist -4% and EPAC2 antagonist -9%.
`CCOC(=O)NC(=O)CSc1nc2ccc(C)cc2[nH]1` gave KCNH2 3.1 block -116*, EPAC1 antag -5%, hERG WT inh 2, EPAC1 agonist 6%, EPAC2 agonist 1% and EPAC2 antagonist -6%.
`CC1=C(C(=O)OCc2ccccc2)C(c2ccccc2)NC(=O)N1CCCCCC(=O)O` (stereo not given) gave KCNH2 3.1 block -2, EPAC1 antag -2%, hERG WT inh -8, EPAC1 agonist -21%, EPAC2 agonist -4% and EPAC2 antagonist 3%.
C/C(=N\NC(=O)c1cc(O)ccc1O)c1cccc(NC(=O)c2ccc(Cl)cc2)c1 was read as KCNH2 3.1 block -6, EPAC1 antag 50µM*, hERG WT inh -5, EPAC1 agonist 7%, EPAC2 agonist 19% and EPAC2 antagonist -3%.
`CC(C)(C)NS(=O)(=O)c1ccc(NC(=O)C2CC(=O)N(CCc3ccc(F)cc3)C2)cc1` (stereo not given) gave KCNH2 3.1 block -1, EPAC1 antag 0%, hERG WT inh 0, EPAC1 agonist -4%, EPAC2 agonist 6% and EPAC2 antagonist -4%.
For COc1cc2c(cc1OC)C(C1(O)CCCCC1)NCC2 (stereo not given) the results were KCNH2 3.1 block 5, EPAC1 antag 1%, hERG WT inh -1, EPAC1 agonist 15%, EPAC2 agonist 4% and EPAC2 antagonist 3%.
For CCOCCCNC(=O)c1cc2c(s1)-c1ccccc1SC2 the results were KCNH2 3.1 block 3, EPAC1 antag 14%, hERG WT inh 0, EPAC1 agonist 9%, EPAC2 agonist -1% and EPAC2 antagonist 3%.
NNC(=O)CCc1ccc(S(=O)(=O)N2CCOCC2)cc1 was read as KCNH2 3.1 block -5, EPAC1 antag 22%, hERG WT inh -16, EPAC1 agonist 4%, EPAC2 agonist 2% and EPAC2 antagonist 17%.
`CCOc1ccccc1C(=O)NCC(=O)NNC(=O)c1csc(N2CCOCC2)n1` gave KCNH2 3.1 block -4, EPAC1 antag -8%, hERG WT inh -8, EPAC1 agonist -12%, EPAC2 agonist 4% and EPAC2 antagonist 20%.
C/C(=N\NC(=O)c1ccncc1)c1cc2ccccc2oc1=O was read as KCNH2 3.1 block -40, EPAC1 antag -25%, hERG WT inh 4, EPAC1 agonist 5%, EPAC2 agonist 5% and EPAC2 antagonist 6%.
Screening CCC1=C(c2ccc(OC)cc2)CCC(C(=O)O)C1C (stereo not given) returned KCNH2 3.1 block 9, EPAC1 antag 6%, hERG WT inh -3, EPAC1 agonist 3%, EPAC2 agonist -10% and EPAC2 antagonist -9%.
Screening CC(=O)Nc1cccc(/C(C)=N/Nc2ccc(S(=O)(=O)Nc3ccccc3C(=O)O)cc2[N+](=O)[O-])c1 returned KCNH2 3.1 block -6, EPAC1 antag 50µM*, hERG WT inh -3, EPAC1 agonist -14%, EPAC2 agonist -5% and EPAC2 antagonist inconclusive.
Screening COC(=O)C[C@@H]1CC[C@@H](NC(=O)Nc2cc(F)ccc2F)[C@@H](CO)O1 returned EPAC1 antag -8%, EPAC1 agonist 7%, EPAC2 agonist 11% and EPAC2 antagonist 3%.
`COc1cccc(C(=O)NCCCN2CCN(CCCNC(=O)c3cccc(OC)c3)CC2)c1` gave KCNH2 3.1 block -76*, EPAC1 antag 5%, hERG WT inh inconclusive, EPAC1 agonist -11%, EPAC2 agonist -4% and EPAC2 antagonist 22%.
Screening C[C@H]1CN([C@@H](C)CO)C(=O)CCCn2nncc2CO[C@@H]1CN(C)S(=O)(=O)c1cn(C)cn1 returned KCNH2 3.1 block 9, EPAC1 antag 8%, hERG WT inh 9, EPAC1 agonist 0%, EPAC2 agonist 0% and EPAC2 antagonist 3%.
For CCOc1ccc(CN(C)CC(=O)NCc2ccccc2Cl)cc1 the results were KCNH2 3.1 block 8, EPAC1 antag 19%, hERG WT inh -85*, EPAC1 agonist -2%, EPAC2 agonist 3% and EPAC2 antagonist -12%.
For COc1ccc(CN2CCN(Cc3cccn3-c3ncccn3)CC2CCO)c(C)c1C (stereo not given) the results were KCNH2 3.1 block -74*, EPAC1 antag -20%, hERG WT inh -36, EPAC1 agonist 3%, EPAC2 agonist 8% and EPAC2 antagonist -1%.
O=C(Nc1ccc2c(c1)OCCO2)C(c1ccncc1)n1c(=O)c(-c2cc3ccccc3[nH]2)nc2ccccc21 (stereo not given) was read as EPAC1 antag -21%, EPAC1 agonist 4%, EPAC2 agonist 17% and EPAC2 antagonist 6%.
`Cc1c(OC(C)C(=O)NCc2ccccn2)ccc2c3c(c(=O)oc12)CCC3` (stereo not given) gave KCNH2 3.1 block 7, EPAC1 antag -24%, hERG WT inh -10, EPAC1 agonist 8%, EPAC2 agonist -2% and EPAC2 antagonist -8%.
